Screening results deposited in PubChem by Broad Institute.
Only some compounds are listed: those with a hit (about 6.7% of all), similar ones and a draw of the others.
Pf Dd2 inh = inhibitors of Plasmodium falciparum Dd2 growth; 94,000 tested, 2.3% active; P. falciparum Dd2 growth, SYBR Green, 72 h; hits give low values; activity change, % at 10 µM; in the data active = activity change below about -80%; inconclusive = no clear call, values can overlap the other calls
C diff HTS = inhibitors of Clostridium difficile growth; AID 1259249; Clostridium difficile clinical isolate growth, OD600, 24 h; hits give low values; 86,000 tested, 0.25% active; growth activity, negative = inhibition, % at 16 µg/mL (by protocol);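 active = mean growth activity at or below -80% and every replicate also at or below -80%; inconclusive = mean at or below -80% but some replicate above -80%; inactive = mean growth activity above -80%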
T cruzi growth-1 = inhibitors of T. cruzi proliferation; 77,000 tested, 5.9% active; AID 624255; T. cruzi beta-gal in NIH3T3, GalScreen luminescence, 90 h; inhibition, % at 8.34 µM;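 active = mean inhibition above about 93%, with at least 55% of replicates each passing it, limit read from the data, passing the limit was not always enough; inconclusive = only one of those two conditions holds; inactive = neither condition holds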
T cruzi growth-2 = blocks T. cruzi growth in NIH3T3 host cells; AID 651739; inhibition, % at 8.35 µM; shares compounds with T cruzi growth-1; 5,600 tested, 72% active; T. cruzi beta-gal in NIH3T3, GalScreen luminescence, 90 h;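 active = mean replicate inhibition above about 95% and at least 55% of replicates individually reaching it, limit read from the data; inconclusive = only one of the two criteria is met; inactive = neither criterion is met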
T cruzi growth-3 = Trypanosoma cruzi proliferation inhibition. inhibition, % at 2.09 µM. shares compounds with T cruzi growth-1. T. cruzi beta-gal in NIH3T3, GalScreen luminescence, 90 h. AID 651740. 5,600 tested, 21% active;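 active = mean inhibition above about 95%, with at least 55% of replicates also reaching it, limit read from the data; inconclusive = meets just one of the two conditions; inactive = meets neither condition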
NIH3T3 tox = kills mouse NIH/3T3 fibroblasts; shares compounds with T cruzi growth-1; NIH/3T3 viability, CellTiter-Glo ATP luminescence, 90 h; cytotoxicity (signal decrease), % at 8.35 µM; 5,600 tested, 14% active; AID 651742;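 active = mean signal decrease across replicates above about 35% based on untreated-well scatter, with enough replicates individually passing, limit read from the data; inconclusive = no rule stated though some were filed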
3T3 cytotox 2 = cytotoxicity in mouse NIH/3T3 fibroblasts; shares compounds with T cruzi growth-1; NIH/3T3 viability, CellTiter-Glo ATP luminescence, 90 h; inhibition, % at 24.9 µM; 5,600 tested, 56% active; AID 651744;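 active = mean loss of cell viability signal at or above a set limit, and enough replicates individually reaching it; inconclusive = meets only the mean limit or only the replicate share; inactive = meets neither condition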
Large screens that a line does not name were inactive (follow-up assays come after a bar, where shown); ! = not active in a repeat.

CN1C(=O)c2cc(NC(=O)Nc3ccc(F)cc3)ccc2OC[C@@H]2O[C@H](CC(=O)NC3CCC3)CC[C@@H]21	none
Cc1ccc(S(=O)(=O)Nc2ccc3c(c2)C(=O)N([C@H](C)CO)C[C@H](C)[C@H](CN(C)C(=O)c2ccccc2)OCCCC[C@H](C)O3)cc1	none
O=C(C[C@@H]1CC[C@H]2[C@@H](COC[C@@H](O)CN2S(=O)(=O)c2cccc(Cl)c2)O1)Nc1ccc(-c2ccccc2)cc1	T cruzi growth-1 110 | T cruzi growth-2 101 | T cruzi growth-3 inactive | NIH3T3 tox inactive | 3T3 cytotox 2 103
CN(C)C(=O)c1cccc(-c2ccc3c(c2)[C@@H]2[C@@H](CCN2C(=O)C2CCOCC2)[C@@H](CO)N3)c1	none
O=C(C[C@@H]1C[C@H]2c3cc(NC(=O)C4CCOCC4)ccc3O[C@H]2[C@@H](CO)O1)NCc1ccccn1	none
C[C@H]1CN([C@@H](C)CO)S(=O)(=O)c2ccc(C#CCN(C)C)cc2O[C@H]1CN(C)C(=O)CC1CC1	T cruzi growth-1 inconclusive | T cruzi growth-2 100 | T cruzi growth-3 inactive | NIH3T3 tox inactive | 3T3 cytotox 2 inactive
Cc1noc(C)c1S(=O)(=O)Nc1ccc2c(c1)CC(=O)N([C@H](C)CO)C[C@@H](C)[C@@H](CN(C)Cc1ccc(Oc3ccccc3)cc1)O2	none
Cc1noc(C)c1NC(=O)Nc1cccc2c1O[C@@H](CN(C)S(=O)(=O)c1ccccc1)[C@H](C)CN([C@H](C)CO)C2=O	none (no result: C diff HTS)
COc1ccccc1C#Cc1ccc2c(c1)O[C@@H](CN(C)Cc1ccncc1)[C@@H](C)CN([C@@H](C)CO)S2(=O)=O	Pf Dd2 inh inconclusive, T cruzi growth-1 123 | T cruzi growth-2 101 | T cruzi growth-3 101 | NIH3T3 tox inactive | 3T3 cytotox 2 40
CN1C(=O)c2cc(NC(=O)Nc3ccc(Cl)cc3)ccc2OC[C@H]2O[C@H](CC(=O)O)CC[C@@H]21	none
Cc1ccc(S(=O)(=O)Nc2ccc3c(c2)C(=O)N([C@H](C)CO)C[C@@H](C)[C@@H](CN(C)CC2CCCCC2)OCCCC[C@@H](C)O3)cc1	T cruzi growth-1 inconclusive | T cruzi growth-2 100 | T cruzi growth-3 101 | NIH3T3 tox 46 | 3T3 cytotox 2 104
CO[C@@H]1CN(C)C(=O)c2cc(NC(=O)Cc3ccccc3)ccc2OC[C@H](C)N(C(C)=O)C[C@@H]1C	none (no result: C diff HTS)
O=C(NCC1CC1)[C@@H]1[C@@H](CO)[C@@H]2Cn3c(ccc(C4=CCCC4)c3=O)[C@H]1N2C(=O)C1CC1	none
C[C@@H]1CN([C@@H](C)CO)C(=O)Cc2cc(NS(=O)(=O)c3ccccc3)ccc2O[C@H]1CN(C)S(=O)(=O)c1ccc(Cl)cc1	none
C[C@@H]1CN([C@@H](C)CO)C(=O)c2cc(NS(=O)(=O)c3ccc(F)cc3)ccc2O[C@@H](C)CCCCO[C@H]1CN(C)S(=O)(=O)c1ccc(Cl)cc1	none
CCCNC(=O)[C@@H]1[C@@H](CO)[C@@H]2Cn3c(ccc(/C=C/c4ccccc4)c3=O)[C@H]1N2C(=O)c1ccccc1	none
COc1cccc(S(=O)(=O)N[C@H]2C=C[C@@H](CC(=O)NCc3ccncc3)O[C@H]2CO)c1	none
Cc1ccc(S(=O)(=O)N(C)C[C@H]2OCCCC[C@@H](C)Oc3ccc(NS(=O)(=O)c4ccc(Cl)cc4)cc3C(=O)N([C@@H](C)CO)C[C@H]2C)cc1	T cruzi growth-1 inconclusive | T cruzi growth-2 103 | T cruzi growth-3 116 | NIH3T3 tox inactive | 3T3 cytotox 2 inactive
CN(C)C(=O)[C@@H]1[C@@H](CO)[C@@H]2Cn3c(ccc(C4=CCCC4)c3=O)[C@H]1N2CC1CCCC1	none (no result: T cruzi growth-1)
O=C(O)[C@@H]1[C@@H](CO)[C@@H]2Cn3c(ccc(-c4ccccc4)c3=O)[C@@H]2N1Cc1ccccc1F	none (no result: Pf Dd2 inh)
O=C(C[C@H]1CC[C@H]2[C@@H](COC[C@H](O)CN2C(=O)Nc2ccc(Cl)c(Cl)c2)O1)NCc1ccc(Cl)cc1	T cruzi growth-1 inconclusive | T cruzi growth-2 inactive | T cruzi growth-3 inactive | NIH3T3 tox inactive | 3T3 cytotox 2 102
CC(C)CC#Cc1ccc2c(c1)O[C@@H](CN(C)Cc1ccccc1)[C@H](C)CN([C@H](C)CO)S2(=O)=O	none (no result: C diff HTS)
CCNC(=O)[C@@H]1[C@@H](CO)[C@@H]2Cn3c(ccc(-c4ccc(F)cc4)c3=O)[C@@H]2N1C	none (no result: T cruzi growth-1)
O=C(Nc1cccc(F)c1)N1CCCCN2[C@H](CO)[C@H](c3ccc(C#CC4CC4)cc3)[C@H]2C1	T cruzi growth-1 101.8 | T cruzi growth-2 98.3 | T cruzi growth-3 99.5 | NIH3T3 tox 122.4 | 3T3 cytotox 2 104.1
CC(C)C#Cc1ccc2c(c1)O[C@H](CN(C)Cc1ccncc1)[C@@H](C)CN([C@H](C)CO)S2(=O)=O	T cruzi growth-1 inconclusive | T cruzi growth-2 98.8 | T cruzi growth-3 101.0 | NIH3T3 tox 56.5 | 3T3 cytotox 2 102.6
C[C@H](CO)N1C[C@H](C)[C@H](CN(C)Cc2ccc(F)cc2)Oc2ncc(-c3cc4ccccc4o3)cc2C1=O	none (no result: T cruzi growth-1)
C[C@@H]1CN([C@H](C)CO)C(=O)Cc2cc(NC(=O)Cc3cn(C)c4ccccc34)ccc2O[C@H]1CN(C)Cc1ccc(-c2ccccc2)cc1	none
C=CC(COC(C)=O)NS(=O)(=O)c1ccc(Br)cc1 (stereo unspecified)	none (no result: Pf Dd2 inh, T cruzi growth-1)
C[C@@H]1CN([C@@H](C)CO)S(=O)(=O)c2ccc(C#CC3CCCCC3)cc2O[C@H]1CN(C)C	T cruzi growth-1 118 | T cruzi growth-2 104 | T cruzi growth-3 101 | NIH3T3 tox 38 | 3T3 cytotox 2 104
Cc1ccc(S(=O)(=O)N(C)C[C@H]2Oc3cc(C#CC4CCCC4)ccc3S(=O)(=O)N([C@H](C)CO)C[C@H]2C)cc1	T cruzi growth-1 125.8 | T cruzi growth-2 97.3! | T cruzi growth-3 116.6 | NIH3T3 tox inactive | 3T3 cytotox 2 37.9!
NCCCCCNC(=O)[C@@H]1C[C@@H]2C(=O)N[C@@H](Cc3ccccc3)C(=O)N2[C@@H]1c1ccc(O)cc1	none (no result: Pf Dd2 inh, T cruzi growth-1)
CC(C)(O)C#Cc1cccc(-c2nc(C(=O)N3CCN(Cc4ccccc4)CC3)cc3c2[C@@H](CCO)N(S(=O)C(C)(C)C)C3)c1 (stereo partly specified)	none (no result: Pf Dd2 inh)
C/C=C/c1ccc(C2[C@H]3CNC[C@@H]2N3Cc2ccccc2OC)cc1 (stereo partly specified)	none (no result: T cruzi growth-1)
CC(C)CC#Cc1ccc2c(c1)O[C@H](CN(C)Cc1ccccc1F)[C@@H](C)CN([C@H](C)CO)S2(=O)=O	none (no result: C diff HTS)
CCS(=O)(=O)N1CCCCN2[C@H](CO)[C@H](c3ccc(-c4cccc(C#N)c4)cc3)[C@@H]2C1	none
OC[C@@H]1[C@H](c2ccc(/C=C/c3ccccc3)cc2)[C@H]2CN(CCC(F)(F)F)CCCCN12	T cruzi growth-1 101.5 | T cruzi growth-2 inactive | T cruzi growth-3 106.8 | NIH3T3 tox 73.1 | 3T3 cytotox 2 105.2
C[C@H](CO)N1C[C@H](C)[C@H](CN(C)Cc2cccc(O)c2)OCc2ccccc2-c2c(n(C)c3ccccc23)C1=O	none (no result: T cruzi growth-1)
